Measurements from PubChem BioAssay AID1508600 (Functional Genomics Laboratory (NCATS/FGL), 2020).
In all, about 53,000 sequences went through this assay and about 3,700 (7%) were called active. This is one part of a sample in which actives are shown more often than they occur.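 Rule for the calls: active = gene knockdowns whose robust z-score for IL-1 alpha signal is at least 2 or at most -2, so actives lie on both sides; inactive = the rest.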

Assay: Components of the Cytosolic LPS Sensing Pathway: Gene Identification via Genome-wide siRNA Screen;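 note: robust z of the log signal after scaling to non-targeting control siRNA wells of the plate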
Conditions: RAW264.7 macrophages, IL-1a HTRF, actives lie on both sides, screened at 100 nM (by protocol), cells primed 5 h with Pam3CSK4 first
How it was run: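 Knockdown: 100 nM siRNA, 48h, RAW264.7. Stimulation: Pam3CSK4 5 h, then LipidA via TransIT-TKO 24 h. Output: supernatant IL-1a HTRF, negative-control-normalized, log robust z-score; viability by CellTiter-Glo.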

Row | Sequence | z-score
1 | GGGAUUCAUACUACUUAACTT against Olfr304 | 1.32 (inactive)
2 | GGAGGUUGCUACAUGGUUATT against Amz1 | -0.644 (inactive)
3 | GCCCAGAAUAGACAAACCGTT against Wfdc15b | -1.95 (inactive)
4 | GGCACAGAAGAAUGAGAGATT against Schip1 | 0.217 (inactive)
5 | CCAUGGACUUUCUCGAAGATT against Ceacam11 | 0.612 (inactive)
6 | GGAGUUCACCAGCUACCAATT against Myoz3 | -0.537 (inactive)
7 | GCUUUCUUUUGCACUUGAATT against Ctc1 | -1.1 (inactive)
8 | GCCUGUCAACUACCCAUAUTT against Ergic3 | -1.13 (inactive)
9 | GGAUUUCAUUAUCCUGUUUTT against Zfp608 | -1.19 (inactive)
10 | GCACUGAGCUUGACAAAGATT against Upp2 | -0.174 (inactive)
11 | CCUCUACGAUGACUGGAUGTT against Sh3bp1 | 0.227 (inactive)
12 | GCACAGGUCUAAUUCGUCUTT against Grik1 | -2.78 (active)
13 | GCCGUGUGGUAAUAGUGUCTT against Dhrs13 | 0.442 (inactive)
14 | GUGUGGACAACUCCUGAGUTT against 9630041A04Rik | -1.14 (inactive)
15 | CCUUAUCUCUACCAUCGGUTT against Hyal2 | 0.0745 (inactive)
16 | GGGAGAAAUGCCUUUAGUCTT against Erfe | 3.79 (active)
17 | AGUAUUCUUUGCUUUCCUUTT against Olfr822 | 0.731 (inactive)
18 | GCCUGUGGUGAUUCUCUUGTT against Tmem53 | -0.093 (inactive)
19 | GGUGAUCGAGGAGAGUCUATT against Oaf | -0.737 (inactive)
20 | CCGUUCUGGCACAGAACAGTT against A830005F24Rik | 1.41 (inactive)
21 | GGGAAUCUUUAUCAGUGAGTT against Insc | 0.429 (inactive)
22 | CCACUUCAUGAUUGAGUGCTT against Phf8-ps | -0.836 (inactive)
23 | CCAAGGAGCAUUCUUUGGUTT against 1700024B05Rik | -0.0487 (inactive)

Row | Sequence | z-score
24 | GCAGAGUUACAAGCUUUUATT against Diaph3 | -4.98 (active)
25 | GCAGAAAGCACACUCCUACTT against Psors1c2 | -2.02 (active)
26 | GGUAUUAAGUUCCUGUAAUTT against Ahcyl2 | -1.62 (inactive)
27 | GUGUCCAGUCCUAAAACGATT against Trib3 | 1.66 (inactive)
28 | GGAAUUUGUGGAAACAGGATT against Tnfaip3 | -0.441 (inactive)
29 | GGACAACACAUUUGUGCUCTT against Sh2b2 | 0.209 (inactive)
30 | CCACCCUGUGAAAAAGUCATT against Ccr3 | -1.08 (inactive)
31 | GGUAGACACACACAUUCAUTT against Ampd3 | 0.633 (inactive)
32 | GCGAGGUGUCUCUAUCAACTT against Mrpl11 | 3.37 (active)
33 | GCACUUCGAAGAAAUAAAATT against Ahsa2 | 0.396 (inactive)
34 | GUGGCUGACAAGUUUAUCATT against Cyp2c66 | -0.132 (inactive)
35 | GGCUAUUGUUGGUAGAACUTT against Dek | 0.441 (inactive)
36 | GCCCAGCAUGGAUAGAUUATT against Mis18bp1 | 0.466 (inactive)
37 | GCCGACAACACAAAAUUAUTT against Vps26b | 0.4 (inactive)
38 | CGGUCUUUAUUACAUAAUCTT against Ptpro | -0.757 (inactive)
39 | CGCGACAGAAUCAGUACAATT against Hnf4g | 2.17 (active)
40 | GGAUGAAGAAACAAGAAAGTT against Tmc1 | -2.46 (active)
41 | GCGACAACUGUGAUAUACCTT against Liph | -0.485 (inactive)
42 | CGGAGUGUACCAUCUACACTT against Agpat4 | 0.193 (inactive)
43 | GCUAGAGGAGUUUCUAAACTT against Clu | 0.0975 (inactive)
44 | GGCUGGAGAUCUCUCAAAGTT against Nkain2 | 1.64 (inactive)
45 | CCUCACUGGUACAAUCCCATT against Tsg101 | -0.906 (inactive)
46 | GCAUCCCAGAUAUUGAGCATT against Arrdc1 | 2.52 (active)

Row | Sequence | z-score
47 | GCGAAGUUACUACAGACGUTT against Slc39a1 | -0.124 (inactive)
48 | GGAAAGAUGUGGUCCAGCUTT against Sirt3 | 0.373 (inactive)
49 | GCCUUCUUAAGCUCUGAGCTT against Dhrs13 | -2.97 (active)
50 | GCCUGUUUGGUAUUCUUCCTT against Olfr832 | -1.19 (inactive)
51 | GCUCCUGGUCUCAUUUACATT against Taf9b | -0.386 (inactive)
52 | CCAGUACCCGUCUGAAAAGTT against Olfr215 | -0.457 (inactive)
53 | GGAAAGAAGCAGCGGACUUTT against Nme7 | 2.29 (active)
54 | GGAACUUUAUGUCUCCUACTT against Lrrc56 | -0.988 (inactive)
55 | GCCAUGAUUUUCAUGUACGTT against Olfr711 | 0.241 (inactive)
56 | GGAGACAUUCCUGAAAGCUTT against Ankrd2 | -2.09 (active)
57 | GCUACAGCAGACAUAGAAATT against Sparcl1 | 0.0109 (inactive)
58 | CGUGGAAGCUGUGUUAUCUTT against Il34 | -0.112 (inactive)
59 | GGCCUUCCUCUUCUGCUUATT against Csf3r | 0.157 (inactive)
60 | GGCAUAUAUACAUGCCUGCTT against Vmn1r215 | 0.833 (inactive)
61 | GUGGCAGCUGACAUGAAUGTT against Plac8 | -0.138 (inactive)
62 | GCCCUCAACCAUAAUUCAATT against Zscan21 | 2.15 (active)
63 | CCUGUAGGUGGAAUAAACATT against Awat2 | -2.28 (active)
64 | GGAAAUGAACUCAUAGCCATT against Olfr121 | 0.0495 (inactive)
65 | GGGAUGUGUACCGUUACAUTT against 1700010I14Rik | 0.155 (inactive)
66 | GGGAGAUGUUUGUUUUCAATT against Mmp16 | 3.52 (active)
67 | GCUUUCAUUAAGUCAGAUCTT against Flvcr2 | 1.16 (inactive)
68 | CCCUUUUGUUUAGCUGAUCTT against Glrp1 | -2.14 (active)
69 | GUAGUUGUUCUGAGAAAUCTT against Krtap19-2 | -0.49 (inactive)
